According to PubChem BioAssay AID1159580 (chemical genetic matrix, 2015):
Values joined by “and” are separate entries in the source; they are usually repeats but may differ in a detail not shown here. Equal entries are not always repeated. Hit rate of the full screen: of about 5,500 compounds, about 2,000 (36%) were called active. Roughly 18% stayed inconclusive and do not appear here. Cut-off read from the data, not from the text of the source: active = normalized growth mostly below about 0.91 (no sharp cut-off); inconclusive = no clear call, values can overlap the other calls; inactive = mostly above about 0.92. The list shows a part of the results.

Assay: chemical genetic growth profiling, strain panel (AID 1159580);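 note: tested at 20 µM; growth read once vehicle control cultures reached saturation at 30 °C; 1 = growth at the plate median or of vehicle wells; lower values mean less growth of the strain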
Conditions: S. cerevisiae deletion strains, growth OD

Measured: normalized growth

CCCCC(=O)N(Cc1ccc(-c2ccccc2-c2nn[nH]n2)cc1)[C@H](C(=O)O)C(C)C
inactive: locus YAL013W, strain DEP1, stronger effect = lower value 0.992 | locus YAL021C, strain ccr4, stronger effect = lower value 0.974 | locus YAL026C, strain drs2, stronger effect = lower value 0.982 | locus YAL030W, strain snc1, stronger effect = lower value 0.993 | locus YBL061C, strain skt5, stronger effect = lower value 0.994 | locus YBR009C, strain hhf1, stronger effect = lower value 0.986 | locus YBR021W, strain FUR4, stronger effect = lower value 0.993 | locus YBR023C, strain chs3, stronger effect = lower value 1 | locus YBR171W, strain sec66, stronger effect = lower value 0.986 | locus YBR229C, strain ROT2, stronger effect = lower value 1 | locus YBR231C, strain swc5, stronger effect = lower value 1.01 | locus YBR279W, strain paf1, stronger effect = lower value 1 | locus YCL011C, strain gbp2, stronger effect = lower value 0.981 | locus YCL016C, strain dcc1, stronger effect = lower value 0.98 | locus YCL029C, strain bik1, stronger effect = lower value 0.962 | locus YCL061C, strain MRC1, stronger effect = lower value 0.971 | locus YCL069W, strain vba3, stronger effect = lower value 0.99 | locus YCR088W, strain abp1, stronger effect = lower value 0.99 | locus YDL005C, strain med2, stronger effect = lower value 1 | locus YDL035C, strain GPR1, stronger effect = lower value 0.987 | locus YDL040C, strain nat1, stronger effect = lower value 0.992 | locus YDL074C, strain BRE1, stronger effect = lower value 1 | locus YDL101C, strain DUN1, stronger effect = lower value 0.988 | locus YDL134C, strain PPH21, stronger effect = lower value 1.01 | locus YDL185W, strain tfp1, stronger effect = lower value 0.932 | locus YDL192W, strain arf1, stronger effect = lower value 0.972 | locus YDR001C, strain nth1, stronger effect = lower value 0.974 | locus YDR069C, strain doa4, stronger effect = lower value 0.993 | locus YDR101C, strain arx1, stronger effect = lower value 0.995 | locus YDR137W, strain rgp1, stronger effect = lower value 0.969 | locus YDR150W, strain NUM1, stronger effect = lower value 0.972 | locus YDR159W, strain sac3, stronger effect = lower value 0.946 | locus YDR162C, strain NBP2, stronger effect = lower value 0.982 | locus YDR195W, strain ref2 1 | locus YDR297W, strain sur2, stronger effect = lower value 0.994 | locus YDR318W, strain mcm21, stronger effect = lower value 0.979 | locus YDR334W, strain swr1, stronger effect = lower value 0.987 | locus YDR335W, strain msn5, stronger effect = lower value 0.994 | locus YDR388W, stronger effect = lower value 0.989 | locus YDR392W, strain spt3, stronger effect = lower value 0.979 | locus YDR502C, strain sam2, stronger effect = lower value 0.98 | locus YEL003W, strain gim4, stronger effect = lower value 0.968 | locus YEL037C, strain rad23, stronger effect = lower value 0.987 | locus YEL061C, strain CIN8 (second series), stronger effect = lower value 0.976 | locus YEL061C, strain CIN8, stronger effect = lower value 0.985 | locus YER015W, strain faa2, stronger effect = lower value 1.01 | locus YER016W, strain bim1, stronger effect = lower value 0.999 | locus YER110C, stronger effect = lower value 0.973 | locus YER111C, strain swi4, stronger effect = lower value 0.986 | locus YER155C, strain BEM2 (second series), stronger effect = lower value 1.03 | locus YER155C, strain BEM2, stronger effect = lower value 0.994 | locus YER167W, strain BCK2, stronger effect = lower value 0.954 | locus YFR010W, strain ubp6, stronger effect = lower value 0.995 | locus YGL078C, strain dbp3, stronger effect = lower value 0.97 | locus YGL086W, strain mad1, stronger effect = lower value 0.971 | locus YGL167C, strain pmr1, stronger effect = lower value 0.999 | locus YGL173C, strain kem1, stronger effect = lower value 1 | locus YGL227W, strain vid30, stronger effect = lower value 0.985 | locus YGL240W, strain doc1, stronger effect = lower value 1.01 | locus YGL248W, strain PDE1, stronger effect = lower value 0.991 | locus YGL253W, strain hxk2, stronger effect = lower value 0.986 | locus YGR078C, strain PAC10, stronger effect = lower value 0.988 | locus YGR135W, strain pre9, stronger effect = lower value 0.982 | locus YGR229C, strain SMI1, stronger effect = lower value 0.969 | locus YGR252W, strain gcn5, stronger effect = lower value 1.1 | locus YHR013C, strain ard1, stronger effect = lower value 1 | locus YHR027C, strain rpn1, stronger effect = lower value 0.994 | locus YHR030C, strain SLT2, stronger effect = lower value 0.984 and 0.959 | locus YHR079C, strain IRE1 (second series), stronger effect = lower value 0.978 | locus YHR079C, strain IRE1, stronger effect = lower value 0.955 | locus YHR094C, strain hxt1, stronger effect = lower value 0.972 | locus YHR129C, strain ARP1, stronger effect = lower value 0.999 | locus YHR142W, strain chs7, stronger effect = lower value 0.96 | locus YHR200W, strain rpn10, stronger effect = lower value 0.974 | locus YIL066C, strain RNR3, stronger effect = lower value 0.991 | locus YIL073C, strain SPO22, stronger effect = lower value 0.887 | locus YIL125W, strain kgd1, stronger effect = lower value 0.954 | locus YIR030C, strain dcg1, stronger effect = lower value 0.991 | locus YJL092W, strain hpr5, stronger effect = lower value 0.986 | locus YJL095W, strain BCK1 (second series), stronger effect = lower value 0.996 | locus YJL095W, strain BCK1, stronger effect = lower value 0.992 and 0.987 | locus YJL115W, strain asf1, stronger effect = lower value 0.971 | locus YJL129C, strain trk1, stronger effect = lower value 1.01 | locus YJL134W, strain LCB3, stronger effect = lower value 0.992 | locus YJL154C, strain vps35, stronger effect = lower value 0.986 | locus YJL164C, strain tpk1, stronger effect = lower value 0.988 | locus YJL166W, strain qcr8, stronger effect = lower value 0.999 | locus YJL168C, strain set2, stronger effect = lower value 0.984 | locus YJL187C, strain SWE1 (second series), stronger effect = lower value 0.983 | locus YJL187C, strain SWE1, stronger effect = lower value 0.99 | locus YJR043C, strain POL32, stronger effect = lower value 0.979
